# From ChEMBL document CHEMBL1157539, “Thousands of chemical starting points for antimalarial lead identification” (Nature, 2010)
# Test system: Plasmodium falciparum
# Assay: GSK_TCMDC: Inhibition of Plasmodium falciparum 3D7 in whole red blood cells, using parasite LDH activity as an index of growth. Test compounds present at 2uM
# Type: functional
row,Structure (SMILES),Inhibition [%]
1,CC(C)NCc1ccc(-c2cccc(NC(=O)c3ccc(F)cc3)c2)cc1.O=C(O)C(F)(F)F,91
2,CC(=O)Nc1nc(C(=O)Nc2ccc(-c3ccc(-c4nc5cc(F)ccc5[nH]4)cc3)cc2)cs1,100
3,CN1CCN(CC(=O)Nc2ccc(-c3cccc(-c4nc5cc(F)ccc5[nH]4)c3)cc2)CC1,100
4,O=C(Nc1cccc(-c2cccc(-c3nc4cc(C(F)(F)F)ccc4[nH]3)c2)c1)c1ccoc1,99
5,CC(C)CNCc1cccc(-c2cccc(CN(CCCN3CCN(C)CC3)C(=O)CCC3CCCC3)c2)c1.O=C(O)C(F)(F)F,100
6,CCC(NCc1ccc(-c2cncc(C(=O)NCC(C)C)c2)cc1)c1ccccc1.O=C(O)C(F)(F)F (stereo unspecified),86
7,COc1cc2c(cc1NC(=O)CN1CCN(C(=O)c3ccco3)CC1)oc1ccccc12,96
8,C/N=C(/Nc1c(Cl)cccc1Cl)N(C)C.O=C(O)/C=C/C(=O)O,98
9,COc1cc2nc(N3CCN(C(=O)c4ccco4)CC3)nc(NCc3ccccc3)c2cc1OC,100
10,CCC1CN(S(=O)(=O)c2ccc3c(c2)NC(=O)CC(=O)N3)c2cc(Cl)ccc2O1 (stereo unspecified),99
11,Cc1cc(N2CCCC2)nc(Nc2ccc(NC(=O)CC(C)C)cc2)n1,95
12,O=C(Nc1ccc(CCNCc2ccccc2)cc1)Nc1ccc(OC(F)(F)F)cc1.O=C(O)C(F)(F)F,100
13,Cc1cccc(NC(=O)c2ccc(C(=O)NC3CCN(CC4CCCCC4)CC3)cc2)c1.O=C(O)C(F)(F)F,95
14,O=C(Nc1cccc(-c2nn3ncccc3c2-c2ccnc(Nc3ccc(N4CCOCC4)cc3)n2)c1)c1c(F)cccc1F,100
15,CC(C)=C(C(=O)OCc1ccccc1)N1C(=O)[C@@H](NC(c2ccccc2)(c2ccccc2)c2ccccc2)[C@H]1[S+]([O-])CC(=O)OC(C)(C)C (stereo partly specified),92
16,COC(=O)C(Cc1ccccc1)NC(=O)NC1CCN(c2ccnc(Nc3ccc(F)cc3)n2)C1 (stereo unspecified),90
17,O=C(NCc1ccc(C(F)(F)F)cc1)c1cccc(-c2nnc(-c3cccc(-c4cncnc4)c3)o2)c1,96
18,N#CN1CC[C@H](CS(=O)(=O)c2cccc(Br)c2)C1,88

row,Structure (SMILES),Inhibition [%]
1,COc1ccc2nccc(NC(=O)N3CCC(NCCOc4cc(F)cc(F)c4)CC3)c2n1.O=C(O)C(=O)O,86
2,O=C(O)C(F)(F)F.c1cc(CN2CCN(CCN3CCOCC3)CC2)cc(-c2ccc(-c3nc4ccccc4[nH]3)cc2)c1,100
3,CCc1cn2c3c(cc(C(=O)N[C@@H](Cc4ccccc4)[C@H](O)CNCc4ccccc4C)cc13)N(C)S(=O)(=O)CC2.O=CO,98
4,Cl.Cl.N=C(N)c1ccc(-c2cc(-c3cccc(C(=N)N)c3)on2)cc1,96
5,CCC(=O)Oc1ccc(NC(=O)c2cccc(OC)c2)cc1,98
6,COc1cccc(OC)c1-c1ccccc1NC(=O)N1CCCc2cc(C)ccc21,82
7,CC(C)(C)N1CCC(N(Cc2ccc(-c3ccc(C(F)(F)F)cc3)cc2)C(=O)Cn2c(CCc3cccc(F)c3F)nc(=O)c3cccnc32)CC1.O=C(O)C(O)C(O)C(=O)O,100
8,CC(=O)Nc1ccc(COc2ccc(Nc3ccnc4cc(-c5ccccn5)ccc34)cc2)cc1.Cl,99
9,COc1ccc2[nH]c(C)cc(=NN=Cc3ccccc3Cl)c2c1,100
10,CC(C)(C)c1cc(NC2CC2)nc(-c2ccccn2)n1,94
11,Cc1cc(NC(=O)c2ccc(S(=O)(=O)N(Cc3ccccc3)C(C)C)cc2)no1,87
12,Cc1onc(-c2ccccc2)c1-c1nc(NC2CCCC(C)C2)no1 (stereo unspecified),100
13,COc1cc2nc(NCCN3CCOCC3)n3nc(-c4ccccc4)nc3c2cc1OC,96
14,Cl.Cn1c2ccccc2c2c3ccccc3c(CNC(CO)(CO)CO)cc21,96
15,COc1ccccc1N1CCN(Cc2c(O)ccc3cc(Br)ccc23)CC1,89
16,O=C(NC1CCN(c2ccnc3ccccc23)C1)c1cccc(C(F)(F)F)c1.O=C(O)C(F)(F)F (stereo unspecified),94
17,CCCN1CCCN(Cc2cccc(NC(=O)c3ccc(-c4ccccc4)cc3)c2)CC1.O=C(O)C(F)(F)F,92
18,O=C(NCc1cccc(C(F)(F)F)c1)[C@@H]1CCCN1C(=O)c1ccc(O)c(-c2ccc(Cl)c(Cl)c2)c1,99
